Common to all, as to test: PBM binding z-score (relative to random genomic background probes); higher = stronger binding; sequences stand for … in GC…GCGATTGACAGCGTAGAATGAAGG
The test system of experiment [1] is RARb homodimer (NR concentration 270 nM). In short, it runs like this: (§1)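 Scanned fluorescence from custom Agilent 4×180K protein-binding microarrays was regression-normalized. Binding z-scores use random background probes as reference. Ligand-free nuclear receptor dimers were incubated on the arrays for 1 h and detected with antibodies against each partner (one per run).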

Experiment [2] concerns RARg:RXRa (NR concentration 270 nM, RXRa partner concentration 90 nM). In short, it runs like this: as §1
Experiment [3] deals with RARg homodimer (NR concentration 270 nM). An outline of the steps:
as §1

Experiment [4] relates to RXRa DBDmut IVT, anti-RXR (DBD mutation: RXRa K156A/R161A, NR concentration 90 nM). An outline of the steps:
as §1

For experiment [5], the system named is RXRa homodimer (NR concentration 180 nM). In short, it runs like this:
as §1

The test system of experiment [6] is THRa:RXRa (NR concentration 90 nM, RXRa partner concentration 90 nM). In short, it runs like this:
as §1

Experiment [7] concerns THRa homodimer (NR concentration 90 nM). An outline of the steps:
as §1

The test system of experiment [8] is VDR homodimer (NR concentration 270 nM). In short, it runs like this: as §1

Regarding CCCAGTTGGTCAGGAGGTCACACACCGGATATGA, the PBM binding z-score in experiment [1] is 4.41; in experiment [2] it was 4.87; in experiment [3] it was 4.25; in experiment [4], -0.0617; in experiment [5], 4.6; in experiment [6], 3.52. The PBM binding z-score in experiment [7] was found to be 2.63; in experiment [8] it was 2.66.
With CAAACTAGGTCAAAGGTCCAAGTCGAGCCAACCA, the PBM binding z-score was determined as 3.54 in experiment [1]; 4.98 in experiment [2]; 5.05 in experiment [3]; 2.31 in experiment [4]; 5.69 in experiment [5]; 3.15 in experiment [6]. For the same sequence, the PBM binding z-score in experiment [7] was determined as 0.728; in experiment [8], 1.77.
For the sequence GCGACTGGGGCATCAGCAGGTTACCACAACTTAA, the PBM binding z-score in experiment [1] was 1.08; in experiment [2], 0.941; in experiment [3], 0.32; in experiment [4] it was -0.0403; in experiment [5] it was 0.38; in experiment [6] it was 0.805. The PBM binding z-score in experiment [7] was -0.203; in experiment [8], -0.222.
With GCTGCTACGTCAACTGATGGTCAGCTAAAGCTCG, the PBM binding z-score in experiment [1] was -0.272; in experiment [2], -0.163; in experiment [3], -0.441; in experiment [4] it was -0.129; in experiment [5] it was -0.367; in experiment [6] it was -0.498. Moreover, the PBM binding z-score in experiment [7] is -0.948; in experiment [8] it was -0.701.
Consider CCAGATAGGTGAAAGGTAACTCAGTCTGGTACGC, for which the PBM binding z-score in experiment [1] was 1.04; in experiment [2], 1.53; in experiment [3] it was 0.944; in experiment [4], 0.181; in experiment [5], 2.46; in experiment [6], 0.97. Also, the PBM binding z-score in experiment [7] was 0.0815; in experiment [8], 0.348.
With TCATATAGGTAAAGGTGAAGGTCGAACGATATGA, the PBM binding z-score in experiment [1] came to 2.28; in experiment [2], 2.15; in experiment [3], 2.07; in experiment [4], 0.787; in experiment [5], 2.51; in experiment [6], 1.82. Moreover, the results for the PBM binding z-score in experiment [7] and in experiment [8] were 0.00279 and 0.402, respectively.
Consider TAGCCTAGGTCATTCAGGGGCCAGTATTGAAAGC, for which the PBM binding z-score was found to be 3.3 in experiment [1]; 6.04 in experiment [2]; 4.51 in experiment [3]; 2.08 in experiment [4]; 2.72 in experiment [5]; 3.47 in experiment [6]. In addition, the PBM binding z-score in experiment [7] came out at 0.833; in experiment [8], 2.03.
For the sequence GTACCAAGGTGGATAGGTCGTTGATGAGTAGGCG, the PBM binding z-score was 0.625 in experiment [1]; 0.328 in experiment [2]; 0.275 in experiment [3]; -0.726 in experiment [4]; 0.461 in experiment [5]; -0.0275 in experiment [6]. In addition, the PBM binding z-score in experiment [7] was -0.612; in experiment [8] it was -0.371.
With CCGACTGGGGCACAGGTTACCATACTCAGTACGA, the PBM binding z-score in experiment [1] was 1.07; in experiment [2], 1.02; in experiment [3], 0.906; in experiment [4], -0.122; in experiment [5], 0.761; in experiment [6], 0.272. In addition, the PBM binding z-score is -0.26 in experiment [7] and -0.0992 in experiment [8].
As for CATCCTAGGTCAGGGCCAGTATAGGAGGAACGTT, the PBM binding z-score in experiment [1] stood at 2.73; in experiment [2], 3.24; in experiment [3], 4.12; in experiment [4], 0.0171; in experiment [5], 2.22; in experiment [6] it was 2.52. Moreover, the PBM binding z-score in experiment [7] turned out to be 0.878; in experiment [8] it was 0.11.
As for TCTCGGAGGACAGGAAGGTCAGAGCTTTCCAGAG, the PBM binding z-score in experiment [1] worked out at 3.54; in experiment [2] it was 2.42; in experiment [3] it was 2.34; in experiment [4], 0.51; in experiment [5] it was 1.69; in experiment [6], 2.1. Also, the PBM binding z-score was found to be 0.256 in experiment [7] and 0.37 in experiment [8].
In the case of ATCTCTACGTAAAGATAGTTCAGTGAATGCAAAT, the PBM binding z-score in experiment [1] was found to be 0.65; in experiment [2], 0.0953; in experiment [3] it was 0.572; in experiment [4], 0.102; in experiment [5] it was 0.153; in experiment [6], 0.0897. In addition, the PBM binding z-score in experiment [7] is -0.716; in experiment [8], 0.535.
As for GATACAGGGTCAAGGCCAGTGTACGCGTATTGAT, the PBM binding z-score in experiment [1] worked out at 3.55; in experiment [2] it was 5.61; in experiment [3], 5.38; in experiment [4] it was 2.22; in experiment [5] it was 6.4; in experiment [6] it was 3.55. Besides, the PBM binding z-score came to 1.08 in experiment [7] and 2.13 in experiment [8].
Take CCTGGTTGGTCAGGAGGTCACACACCGGATATGA: the PBM binding z-score in experiment [1] was determined as 4.02; in experiment [2] it was 4.98; in experiment [3] it was 4.31; in experiment [4], 0.0446; in experiment [5] it was 4.57; in experiment [6], 3.37. Also, the PBM binding z-score in experiment [7] worked out at 2.1; in experiment [8], 2.44.
With ACTAGCAGGCCAAGTTTGGGTCACTCTAACAAAG, the PBM binding z-score in experiment [1] is 2.06; in experiment [2], 2.24; in experiment [3], 1.6; in experiment [4] it was -0.0163; in experiment [5] it was 0.429; in experiment [6] it was 2.39. In addition, the PBM binding z-score in experiment [7] came out at 1.06; in experiment [8], 0.209.
In the case of CAGCCTAGGTCAGGGGCAGTATAGGAGGAACGTT, the PBM binding z-score in experiment [1] is 2.99; in experiment [2] it was 3.27; in experiment [3] it was 4.18; in experiment [4], -0.191; in experiment [5], 1.91; in experiment [6], 2.37. Further, the results for the PBM binding z-score in experiment [7] and in experiment [8] were 0.948 and 0.103, respectively.
As for ATAAGTAGGTTACATCCGGGTCATTCAGGCTATG, the PBM binding z-score in experiment [1] amounted to 2.83; in experiment [2], 3.41; in experiment [3], 2.17; in experiment [4], 1.37; in experiment [5], 3.12; in experiment [6] it was 3.72. Further, the figures for the PBM binding z-score in experiment [7] and in experiment [8] were 2.7 and 3.19, respectively.

For the origin of these results see the supplement of paper PMC6555819.
